From PubChem BioAssay (NCI)
Compounds without any hit were thinned out: in the full panel of roughly 79,000, 15% have a hit. Rule as the data show it: active = growth inhibition above about 70%; inactive = the rest.

How the values were obtained:
[1] = NCI Yeast Anticancer Drug Screen. Data for the rad50 strain (AID 155);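 also: 0% = growth of vehicle-only cultures of the same strain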; settings: S. cerevisiae rad50 strain growth inhibition; at 50.0 µM; hits give high values
Summary of the method: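 A DNA repair-deficient yeast mutant serves as the test organism; compound-induced growth inhibition is calculated against vehicle-treated cells.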

[2] = NCI Yeast Anticancer Drug Screen. Data for the mec2-1 strain (AID 157); settings: S. cerevisiae mec2-1 strain, at 50.0 µM, hits give high values
Summary of the method: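 Test agents were screened against the mec2-1 yeast strain, with defined DNA repair or cell cycle alteration. Growth was scored as inhibition against vehicle-only controls.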

[3] = NCI Yeast Anticancer Drug Screen. Data for the sgs1 mgt1 strain (AID 161);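 also: 0% = growth of cultures given vehicle only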; settings: S. cerevisiae sgs1 mgt1 strain, at 50.0 µM, hits give high values
Summary of the method: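 Genetically altered yeast, compound exposure, growth inhibition relative to vehicle.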

[4] = NCI Yeast Anticancer Drug Screen. Data for the cln2 rad14 strain (AID 165);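 also: 0% = growth equal to vehicle treated cultures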; settings: S. cerevisiae cln2 rad14 strain, at 50.0 µM, hits give high values
Summary of the method: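 Growth of compound-exposed yeast (cln2 rad14 genotype) measured and expressed as inhibition relative to vehicle.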

[5] = NCI Yeast Anticancer Drug Screen. Data for the bub3 strain (AID 167); settings: S. cerevisiae bub3 mutant strain, at 50.0 µM, hits give high values
Summary of the method: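 Inhibition values come from growth of compound-treated mutant yeast normalised to vehicle-treated controls.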

[6] = NCI Yeast Anticancer Drug Screen. Data for the mlh1 rad18 strain (AID 175); settings: S. cerevisiae mlh1 rad18 strain growth inhibition; at 50.0 µM; hits give high values
Summary of the method: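 In this whole-cell yeast screen, a strain with altered DNA damage repair is challenged with compound, and its growth is measured against matched vehicle-treated controls.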

Measured: growth inhibition

CC(O)CCC(C)(C)[N+](=O)[O-] (centres undefined)
inactive: [1] 3.15% | [2] -6.85% | [3] 0.1% | [4] 10.8% | [5] 0.25% | [6] -0.9%

CCC1CCN(CC)CC1
inactive: [1] 3.1% | [2] -37.4% | [3] 3.2% | [4] 1.8% | [5] -19.6% | [6] -4.1%

O=C(O)c1c(Br)c(Br)c(Br)c(Br)c1C1c2ccc(O)cc2Oc2cc(O)ccc21
inactive: [1] 20.4% | [2] 25% | [3] 35% | [4] -7.75% | [5] -2.6% | [6] 26.6%

NC(C(=O)O)C(SCc1ccccc1)c1cccc(O)c1 (centres undefined)
inactive: [1] -3.2% | [2] 14.3% | [3] 18.7% | [4] -26.4% | [5] -1.3% | [6] -0.7%

CC(=O)CC(=O)Nc1cc(C(F)(F)F)ccc1Cl
inactive: [1] 15.4% | [2] -25.6% | [3] -19.1% | [4] -0.3% | [5] -6.25% | [6] 3.05%

ClC1=Cc2cccc3cccc1c23
inactive: [1] 1.55% | [2] 6.15% | [3] 0.2% | [4] 2.5% | [5] 12.4% | [6] 3.8%

O=S(=O)(c1ccccc1)N1C[C@@H]2[C@H](C1)[C@H]1C=C[C@@H]2C1
inactive: [1] 1.95% | [2] -12.3% | [3] 13% | [4] -4.8% | [5] 42.6% | [6] -11%

[O-]c1c2c(nn1-c1ccc(Cl)cc1)c1ccccc1c[n+]2Cc1ccccc1
inactive: [1] -6.1% | [2] -20.6% | [3] -11.2% | [4] -2.5% | [5] 11.4% | [6] -16.2%

COC(=O)c1c(C)oc(C)c1-c1ccc(OCc2ccccc2)c(OC)c1
inactive: [1] 8.7% | [2] -12.8% | [3] -35.8% | [4] 7.6% | [5] 1.25% | [6] 2.7%

O=C(Nc1ccccc1)c1ccc2ccccc2n1
inactive: [1] -12.7% | [2] -31% | [3] -22.1% | [4] -10.1% | [5] 10.6% | [6] 6.75%

Clc1ccc(Cl)c2c(Br)cncc12
inactive: [1] 37.4% | [2] 10.8% | [3] 12.9% | [4] 7.05% | [5] 17.5% | [6] 22.1%

O=C(CO)c1ccc([N+](=O)[O-])cc1
inactive: [1] 16.8% | [2] 34.3% | [3] 1.85% | [4] 7.5% | [5] 13.4% | [6] 40.4%

Oc1ccc(N2CCOCC2)cc1
inactive: [1] 0.45% | [2] 16.8% | [3] 3.05% | [4] -32% | [5] 25.6% | [6] 8.5%

COC1=CC(=O)N(C(=O)C2CSC(C(CO)NC(=O)c3csc(/C=N/O)n3)=N2)C1 (centres undefined)
inactive: [1] 1.85% | [2] -11.3% | [3] 8.9% | [4] -4.15% | [5] -6.25% | [6] 19.9%

Cc1cc(NS(=O)(=O)c2ccc(Nc3c4ccccc4nc4c(C(=O)NCCN(C)C)ccc(Cl)c34)cc2)no1
inactive: [1] -9.25% | [2] 17.1% | [3] -2.4% | [4] 6.1% | [5] -3.25% | [6] 63.5%

COc1cc(C(=O)N2CCCCCCC2)cc(OC)c1OC
inactive: [1] -13.8% | [2] 38.5% | [3] 10.9% | [4] -19.7% | [5] 28.7% | [6] -6.45%

CC(=O)N1CC(C)(C)c2c1cc(C)c(O)c2C
inactive: [1] 1.85% | [2] -47.9% | [3] -8.4% | [4] -7.8% | [5] 5.15% | [6] -1.8%

CCC1OC(=O)C(C)C(OC2CC(C)(O)C(O)C(C)O2)C(C)C(O)C(C)(O)CC(C)C(=O)C(C)C(O)C1C (centres undefined)
inactive: [1] -14.4% | [2] -22.6% | [3] 0.5% | [4] -5.4% | [5] -21.2% | [6] -5.15%

O=C(NN1C(=O)CSC1c1ccccc1F)c1ccncc1 (centres undefined)
inactive: [1] 11.2% | [2] 6.25% | [3] 21.6% | [4] 7.7% | [5] 11.9% | [6] 19.5%
